Data published in PubChem BioAssay AID1671192 (National Center for Advancing Translational Sciences (NCATS), 2021).
Inconclusive results are not listed. The source made the active and inactive calls. Calls follow the shape of the dose curve; as a rule, active = well fitted curve in the direction sought with a large enough effect; inconclusive = small, poorly fitted or top-dose-only effect, or another doubt; inactive = no such curve, though single readings can be large or run the other way.

These compounds were tested against Polyunsaturated fatty acid lipoxygenase ALOX15 (Homo sapiens) (UniProt P16050) (assay: Counterscreen qHTS for inhibitors of human arachidonate 12S-lipoxygenase (ALOX12): ALOX15 Assay). Details: purified ALOX15 enzyme activity; series mostly up to 110 µM.
Chain of Polyunsaturated fatty acid lipoxygenase ALOX15 (Homo sapiens) (P16050 whole entry, looked up): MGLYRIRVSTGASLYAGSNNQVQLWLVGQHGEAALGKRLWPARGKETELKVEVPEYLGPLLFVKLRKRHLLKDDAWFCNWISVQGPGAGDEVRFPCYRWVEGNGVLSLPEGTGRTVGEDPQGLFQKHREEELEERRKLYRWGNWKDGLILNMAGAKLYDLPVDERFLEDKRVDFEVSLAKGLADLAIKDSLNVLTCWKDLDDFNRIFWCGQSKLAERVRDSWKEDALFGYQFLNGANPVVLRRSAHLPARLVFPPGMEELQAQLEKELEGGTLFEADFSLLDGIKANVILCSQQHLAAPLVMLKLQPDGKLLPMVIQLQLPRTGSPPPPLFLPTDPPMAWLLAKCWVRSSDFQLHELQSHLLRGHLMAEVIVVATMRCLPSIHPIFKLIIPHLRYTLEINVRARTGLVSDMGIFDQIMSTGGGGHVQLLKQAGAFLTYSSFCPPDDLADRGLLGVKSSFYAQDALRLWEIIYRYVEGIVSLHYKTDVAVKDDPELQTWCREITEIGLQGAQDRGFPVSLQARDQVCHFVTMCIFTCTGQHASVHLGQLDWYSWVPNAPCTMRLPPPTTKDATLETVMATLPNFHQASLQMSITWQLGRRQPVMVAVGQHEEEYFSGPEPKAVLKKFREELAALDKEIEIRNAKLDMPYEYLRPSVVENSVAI
Summary of the method: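 Purified human ALOX15 (15hLO-1) at 40 nM in 25 mM HEPES, 0.01% Triton X-100, pH 7.5, preincubated with compound 15 min at RT. Then 50 uM arachidonic acid for 30 min; hydroperoxide detected by Fe-xylenol orange as the 573/405 nm absorbance ratio.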

Structure (SMILES)	outcome
COc1cccc(N2C(=O)NC(=NC3CCCCC3)C23CCCN([S+](=O)([O-])c2cccc(C(F)(F)F)c2)C3)c1 (stereo not drawn)	inactive
CN1CC(=O)N(C2CCCNCC2)Cc2c1ncnc2N1CCC(C#N)CC1 (stereo not drawn)	inactive
COc1cccc(N2C(=O)NC(=NC3CCCCC3)C23CCCN(Cc2cccnc2)C3)c1 (stereo not drawn)	inactive
O=C1NC2(Cc3ccccc31)CN(C(=O)c1ccccc1F)C2	inactive
CC(=O)N1CCN(c2ccc(Cl)nn2)C(=O)C1	inactive
O=C1NCc2ccccc2CC12CCN(Cc1cccc(C(F)(F)F)c1)C2 (stereo not drawn)	inactive
CNC(c1ccccc1)c1ccccc1	inactive
O=c1n(-c2ccc(C(F)(F)F)cc2)nc2n1CCN(Cc1ccc(C(F)(F)F)cc1)C2	inactive
O=Cc1ccc(-c2cncc(C(=O)O)c2)cc1	inactive
COc1ccc(N2CC3CCC(C2)N3Cc2ccc(C#N)cc2)cc1	inactive
O=C1NCc2ccccc2CC12CCN(Cc1ccc(F)cc1F)CC2	inactive
O=C1NCc2ccccc2CC12CCN(C/C=C/c1ccccc1)CC2	inactive
CCC(=O)N1Cc2ccccc2CC2(CCN(CCc3ccc(C)cc3)CC2)C1	inactive
O=C(C1CCCC1)N1Cc2ccccc2CC2(CCN(Cc3cccnc3)C2)C1 (stereo not drawn)	inactive
CC(=O)N1Cc2ccccc2CC2(CCN(Cc3ccncc3)C2)C1 (stereo not drawn)	inactive
O=S1(=O)CCCN1C1CCN(Cc2cccc3ccccc23)CC1	inactive
CN1CC(=O)N(c2cccc(F)c2)Cc2c1ncnc2N1CCC(F)CC1	inactive
Cn1cccc1CN1CCC2(CC1)C(=NC1CCCCC1)NC(=O)N2c1cc(F)cc(F)c1	inactive
C[C@H](C(=O)N1Cc2ccccc2CC2(CCN(C)C2)C1)c1ccccc1 (stereo partly drawn)	inactive

Structure (SMILES)	outcome
C[S+](=O)([O-])N1CC2(Cc3ccccc3NC2=O)C1	inactive
O=C(c1cc(C2CC2)nc2onc(C3CCCNC3)c12)N1CCCCC1 (stereo not drawn)	inactive
NC(C(=O)N1CCC2(CC1)CN(C(=O)Cc1cccc(Cl)c1)CCO2)c1ccccc1 (stereo not drawn)	inactive
COc1ccc(-c2nc(C3CC3)nc3c2CN(C(=O)c2ccccc2)CC3)cc1	inactive
COc1cccc(N2C(=O)NC(=NC3CCCC3)C23CCCN(CC2CC2)C3)c1 (stereo not drawn)	inactive
C[S+](=O)([O-])N1CC2ON=C(C(=O)NCCc3ccc(Cl)cc3)C2C1 (stereo not drawn)	inactive
COc1ccc(-c2nc(C3CC3)nc3c2CN([S+](=O)([O-])c2ccccc2)CC3)cc1	inactive
CC(=O)N1CCN(c2ncnc3c2CN(C2CCCNCC2)C(=O)CN3C)CC1 (stereo not drawn)	inactive
O=[S+]([O-])(c1ccc(Br)cc1)c1nnn2c1nc(NCc1ccc(F)cc1)c1ccccc12	inactive
CN1CC(=O)N(C2CCNC2)Cc2c(NCC3CCCCC3)ncnc21 (stereo not drawn)	inactive
CN1CC(=O)N(C2CCCNC2)Cc2c(NC3CCCCCC3)ncnc21 (stereo not drawn)	inactive
NCc1cccc(-c2cncnc2)c1	inactive
CN1CC(=O)N(C2CCCNC2)Cc2c(NCC3CCCCCC3)ncnc21 (stereo not drawn)	inactive
O=C(c1ccncc1)N1CCCC(c2nnc3n2CCNC3)C1 (stereo not drawn)	inactive
CC(CCc1ccccc1)Nc1ncnc2c1CN(C1CCNC1)C(=O)CN2C (stereo not drawn)	inactive
O=C(c1ccccn1)N1CCn2c(nn(-c3ccc(Cl)cc3)c2=O)C1	inactive
CNC(=O)c1cn2c(n1)CN([S+](C)(=O)[O-])CC2	inactive
COCCNC(=O)c1cc(C)nc2onc(C3CCCNC3)c12 (stereo not drawn)	inactive
CNCc1ccccc1C(F)(F)F	inactive
